{"source": "ChEMBL document CHEMBL2218924", "about": "“A broad activity screen in support of a chemogenomic map for kinase signalling research and drug discovery” (Biochem J, 2013)", "key": {"[1]": {"target": "Tyrosine-protein kinase SYK (Homo sapiens) (UniProt P43405)", "conditions": "at 10 µM"}, "[2]": {"target": "T1, Mitogen-activated protein kinase kinase kinase 7 (Homo sapiens) (UniProt O43318)", "T1 sequence (whole entry)": "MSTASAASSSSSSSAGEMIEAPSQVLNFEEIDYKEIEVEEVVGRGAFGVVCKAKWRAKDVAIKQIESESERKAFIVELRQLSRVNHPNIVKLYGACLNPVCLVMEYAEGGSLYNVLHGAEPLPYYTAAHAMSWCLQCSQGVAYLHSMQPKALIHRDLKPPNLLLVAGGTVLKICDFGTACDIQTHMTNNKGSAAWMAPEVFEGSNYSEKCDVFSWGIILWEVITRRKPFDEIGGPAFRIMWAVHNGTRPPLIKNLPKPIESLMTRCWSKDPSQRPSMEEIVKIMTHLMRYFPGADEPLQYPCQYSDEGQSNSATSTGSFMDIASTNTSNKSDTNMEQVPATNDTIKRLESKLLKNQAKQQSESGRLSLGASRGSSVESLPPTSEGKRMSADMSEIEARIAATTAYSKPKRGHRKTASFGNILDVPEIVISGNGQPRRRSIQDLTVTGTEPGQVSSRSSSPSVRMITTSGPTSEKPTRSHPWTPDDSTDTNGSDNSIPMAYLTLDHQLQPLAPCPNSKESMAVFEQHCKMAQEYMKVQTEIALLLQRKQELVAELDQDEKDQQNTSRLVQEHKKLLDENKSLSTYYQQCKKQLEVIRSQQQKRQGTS", "conditions": "at 1 µM"}, "[3]": {"target": "T1, Mitogen-activated protein kinase kinase kinase 7 (Homo sapiens)", "conditions": "at 10 µM"}, "[4]": {"target": "T2, Serine/threonine-protein kinase TAO1 (Homo sapiens) (UniProt Q7L7X3)", "T2 sequence (whole entry)": "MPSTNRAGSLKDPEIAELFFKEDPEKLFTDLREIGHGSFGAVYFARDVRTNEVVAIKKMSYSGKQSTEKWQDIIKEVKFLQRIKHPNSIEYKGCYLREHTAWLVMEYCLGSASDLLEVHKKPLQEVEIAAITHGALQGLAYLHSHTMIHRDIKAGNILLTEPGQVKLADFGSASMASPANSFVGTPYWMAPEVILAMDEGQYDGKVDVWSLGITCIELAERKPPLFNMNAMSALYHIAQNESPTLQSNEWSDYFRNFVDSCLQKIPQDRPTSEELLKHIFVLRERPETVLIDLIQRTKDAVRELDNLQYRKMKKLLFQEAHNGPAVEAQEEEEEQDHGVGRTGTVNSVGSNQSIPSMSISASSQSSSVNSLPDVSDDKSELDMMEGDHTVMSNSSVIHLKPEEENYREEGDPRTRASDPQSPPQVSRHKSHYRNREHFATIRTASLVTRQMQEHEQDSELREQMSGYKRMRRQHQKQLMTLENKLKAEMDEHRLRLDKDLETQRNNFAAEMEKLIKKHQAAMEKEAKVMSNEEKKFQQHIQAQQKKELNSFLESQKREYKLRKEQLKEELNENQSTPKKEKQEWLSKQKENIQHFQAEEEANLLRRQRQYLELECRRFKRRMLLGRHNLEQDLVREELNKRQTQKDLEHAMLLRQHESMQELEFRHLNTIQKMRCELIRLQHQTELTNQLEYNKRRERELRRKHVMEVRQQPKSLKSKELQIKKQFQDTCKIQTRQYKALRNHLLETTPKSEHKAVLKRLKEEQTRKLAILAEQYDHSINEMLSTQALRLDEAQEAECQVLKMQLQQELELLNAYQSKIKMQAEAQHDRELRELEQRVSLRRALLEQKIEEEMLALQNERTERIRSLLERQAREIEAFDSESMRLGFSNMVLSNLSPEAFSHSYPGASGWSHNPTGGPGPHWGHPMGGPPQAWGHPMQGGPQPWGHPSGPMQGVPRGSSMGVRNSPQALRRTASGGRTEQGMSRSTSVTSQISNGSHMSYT", "conditions": "at 10 µM"}, "[5]": {"target": "T3, Serine/threonine-protein kinase TAO2 (Homo sapiens) (UniProt Q9UL54)", "T3 sequence (whole entry)": "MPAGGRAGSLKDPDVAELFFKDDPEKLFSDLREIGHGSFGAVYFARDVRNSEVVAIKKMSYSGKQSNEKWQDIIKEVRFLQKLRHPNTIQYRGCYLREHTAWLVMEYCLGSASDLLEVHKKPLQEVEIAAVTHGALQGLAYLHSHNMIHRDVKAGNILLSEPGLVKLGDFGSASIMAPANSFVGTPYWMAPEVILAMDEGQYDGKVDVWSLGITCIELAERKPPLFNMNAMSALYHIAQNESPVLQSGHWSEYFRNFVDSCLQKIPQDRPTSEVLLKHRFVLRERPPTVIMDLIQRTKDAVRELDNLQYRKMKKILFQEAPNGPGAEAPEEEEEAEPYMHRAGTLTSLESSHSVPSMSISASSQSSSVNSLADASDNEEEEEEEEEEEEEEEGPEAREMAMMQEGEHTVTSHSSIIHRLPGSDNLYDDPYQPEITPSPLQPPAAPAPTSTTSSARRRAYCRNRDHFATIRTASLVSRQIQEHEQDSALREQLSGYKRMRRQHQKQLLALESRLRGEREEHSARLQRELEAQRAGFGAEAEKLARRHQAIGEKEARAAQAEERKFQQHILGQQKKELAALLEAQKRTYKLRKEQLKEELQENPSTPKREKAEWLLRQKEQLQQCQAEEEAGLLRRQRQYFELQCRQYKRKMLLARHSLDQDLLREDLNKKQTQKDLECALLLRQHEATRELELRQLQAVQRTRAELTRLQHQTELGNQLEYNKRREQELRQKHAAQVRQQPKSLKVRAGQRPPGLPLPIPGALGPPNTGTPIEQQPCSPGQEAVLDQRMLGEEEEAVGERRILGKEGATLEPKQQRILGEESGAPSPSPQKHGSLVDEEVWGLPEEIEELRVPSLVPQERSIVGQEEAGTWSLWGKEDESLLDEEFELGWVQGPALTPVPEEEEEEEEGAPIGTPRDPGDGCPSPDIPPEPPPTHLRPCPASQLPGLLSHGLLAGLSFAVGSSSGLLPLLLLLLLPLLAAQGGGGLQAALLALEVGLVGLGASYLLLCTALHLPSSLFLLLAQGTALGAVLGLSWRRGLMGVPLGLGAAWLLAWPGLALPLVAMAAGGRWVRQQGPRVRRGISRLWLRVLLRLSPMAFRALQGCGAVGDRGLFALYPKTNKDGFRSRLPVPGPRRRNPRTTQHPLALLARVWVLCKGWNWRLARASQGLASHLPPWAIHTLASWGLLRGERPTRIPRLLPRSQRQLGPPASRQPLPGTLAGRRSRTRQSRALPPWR", "conditions": "at 1 µM"}, "[6]": {"target": "T3, Serine/threonine-protein kinase TAO2 (Homo sapiens)", "conditions": "at 10 µM"}, "[7]": {"target": "T4, Serine/threonine-protein kinase TAO3 (Homo sapiens) (UniProt Q9H2K8)", "T4 sequence (whole entry)": "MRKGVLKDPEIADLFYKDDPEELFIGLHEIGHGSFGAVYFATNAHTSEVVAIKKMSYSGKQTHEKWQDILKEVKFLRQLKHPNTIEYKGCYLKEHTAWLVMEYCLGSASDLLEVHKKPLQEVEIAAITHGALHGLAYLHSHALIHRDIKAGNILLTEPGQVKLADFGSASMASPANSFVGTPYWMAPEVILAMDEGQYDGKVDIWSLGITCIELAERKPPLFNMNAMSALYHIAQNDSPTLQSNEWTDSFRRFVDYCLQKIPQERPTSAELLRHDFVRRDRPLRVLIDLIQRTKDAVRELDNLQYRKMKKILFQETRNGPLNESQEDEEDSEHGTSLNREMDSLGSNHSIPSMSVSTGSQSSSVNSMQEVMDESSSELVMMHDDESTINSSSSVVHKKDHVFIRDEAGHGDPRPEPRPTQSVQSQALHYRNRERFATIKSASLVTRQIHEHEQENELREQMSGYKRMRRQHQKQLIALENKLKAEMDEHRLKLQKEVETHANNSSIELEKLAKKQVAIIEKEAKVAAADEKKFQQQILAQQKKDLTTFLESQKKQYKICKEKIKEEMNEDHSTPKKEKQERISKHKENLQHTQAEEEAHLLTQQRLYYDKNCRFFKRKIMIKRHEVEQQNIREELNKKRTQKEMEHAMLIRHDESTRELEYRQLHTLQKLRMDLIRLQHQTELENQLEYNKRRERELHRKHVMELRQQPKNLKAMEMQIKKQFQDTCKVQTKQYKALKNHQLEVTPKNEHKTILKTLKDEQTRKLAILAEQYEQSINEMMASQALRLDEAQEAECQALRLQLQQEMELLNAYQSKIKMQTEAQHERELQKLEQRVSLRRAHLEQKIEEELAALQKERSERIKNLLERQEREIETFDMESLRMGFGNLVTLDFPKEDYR", "conditions": "at 1 µM"}, "[8]": {"target": "T4, Serine/threonine-protein kinase TAO3 (Homo sapiens)", "conditions": "at 10 µM"}}}
{"molecule": "COc1cc2ncnc(Nc3ccc(NC(=O)c4ccccc4)cc3)c2cc1OC", "values": [{"measurement": "residual activity", "setting": "[1]", "result": 88, "unit": "%"}, {"measurement": "residual activity", "setting": "[2]", "result": 107, "unit": "%"}, {"measurement": "residual activity", "setting": "[3]", "result": 96, "unit": "%"}, {"measurement": "residual activity", "setting": "[4]", "result": 94, "unit": "%"}, {"measurement": "residual activity", "setting": "[5]", "result": 98, "unit": "%"}, {"measurement": "residual activity", "setting": "[6]", "result": 83, "unit": "%"}, {"measurement": "residual activity", "setting": "[7]", "result": 102, "unit": "%"}, {"measurement": "residual activity", "setting": "[8]", "result": 84, "unit": "%"}]}
